Sampled rows, rich in hits. Any-hit rate of the full collection: about 14%.
Pf growth 96h: P. falciparum growth inhibition at 96 hours. P. falciparum luciferase reporter growth, 96 h. Potency, µM (titrated, usually from 28.7 µM), hits mostly inhibitors. actives 6.9% (n = 320,000). AID 504834
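Delayed-death screen, second-generation endpoint: infected erythrocytes, 2% hematocrit, 0.05% parasitemia final; 96 hours at 37 C, 5% CO2; luciferase detection reagent; luminescence decrease equals reduced growth.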
HCMV inh: inhibitors of human cytomegalovirus; actives 4.5% (n = 410,000); HFF cells, HCMV-luciferase reporter, 72 h; active compounds read low; activity change, negative = inhibition, % at 57.5 µM; in the data active = activity change below about -60%; inconclusive = no clear call, values can overlap the other calls; inactive = above about -39%
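After 16 h attachment at 37C, HFF cells received test compound and HCMV-luciferase (1 PFU/cell); reporter luminescence read 72 h later, data normalized against buffer-only and known inhibitor Salinomycin.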
Pf growth 48h: P. falciparum growth inhibition at 48 hours (one generation); actives 5.9% (n = 310,000); Potency, µM (titrated, usually from 28.7 µM), hits mostly inhibitors; P. falciparum luciferase growth in erythrocytes, 48 h; AID 504832
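Firefly luciferase activity from engineered P. falciparum reports growth; inhibitors lower the luminescent signal. Cultures contained 2% hematocrit erythrocytes at 0.1% final parasitemia.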
Sm TGR block: blocks Schistosoma mansoni thioredoxin glutathione reductase; purified TGR, DTNB reduction, TNB absorbance 405 nm; Potency, µM (titrated, usually from 114 µM), actives largely listed as inhibitors; actives 3% (n = 360,000); AID 485364; also: nearly all actives have a fitted effect of over 60% in size
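TGR 20 nM + NADPH 100 uM (dispensed conc.), cpd preinc 15 min RT; start with NADPH (500 uM addition) then DTNB (15 mM addition). Kinetic TNB absorbance, 405 nm filter. Four-parameter Hill fit across titration.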
Giardia FBPA inh: blocks Giardia fructose-bisphosphate aldolase activity | actives 0.71% (n = 290,000) | Potency, µM (doses to about 59.6 µM), actives largely listed as inhibitors | A8B2U2 | AID 2451 | purified Giardia FBPA; also: nearly all actives have a fitted effect of over 55% in size
Target sequence (A8B2U2 whole entry, looked up): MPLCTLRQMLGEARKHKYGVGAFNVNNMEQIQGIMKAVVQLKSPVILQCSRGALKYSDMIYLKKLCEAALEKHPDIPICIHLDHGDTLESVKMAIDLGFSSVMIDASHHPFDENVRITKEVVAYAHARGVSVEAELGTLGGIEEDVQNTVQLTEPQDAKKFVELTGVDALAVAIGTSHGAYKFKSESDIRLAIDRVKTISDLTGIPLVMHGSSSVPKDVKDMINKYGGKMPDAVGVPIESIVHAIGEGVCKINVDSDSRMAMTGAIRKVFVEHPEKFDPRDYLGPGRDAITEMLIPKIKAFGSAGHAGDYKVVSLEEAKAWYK
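Giardia FBPA (40 nM reagent) was preincubated 10 min at RT with compound (up to 57.5 uM final), then substrate plus GAPDH/TPI/NAD/arsenate coupling system with diaphorase/resazurin was added; resorufin fluorescence (525/598 nm) was read after 20 min.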
Of the large screens only hits and unclear results are named; the others gave an inactive call. Unless noted, calls follow the shape of the dose curve; as a rule, active = well fitted curve in the direction sought with a large enough effect; inconclusive = small, poorly fitted or top-dose-only effect, or another doubt; inactive = no such curve, though single readings can be large; an effect the other way counts as inactive or inconclusive.

COc1ccc(CCN2C(=S)N(c3ccc(Cl)cc3)C(=O)C2CC(N)=O)cc1OC (centres undefined)	Pf growth 96h 12µM, Pf growth 48h 10µM
O=C(NNC(=O)C1CC(c2cccs2)=NO1)Nc1ccccc1 (centres undefined)	none
Cn1c(=O)c2c(nc3n2CC(O)CN3c2ccc(O)cc2)n(C)c1=O (centres undefined)	Sm TGR block 20µM
COc1ccc(N2CCN(C(=O)COC(=O)Cc3cccc(OC)c3)CC2)cc1	Pf growth 48h inconclusive (no result: Giardia FBPA inh)
COc1ccccc1/C=C\C=N\n1c(-c2ccc(Cl)cc2Cl)n[nH]c1=S	none
O=C(C1CCCN(S(=O)(=O)c2ccccc2)C1)N1CCN(c2ccccc2)CC1 (centres undefined)	Pf growth 48h inconclusive
Cc1cccc(NC(=S)NC2CC3CCCC(C2)N3Cc2cccs2)c1 (centres undefined)	Pf growth 96h 10µM, Pf growth 48h inconclusive
CCNC(=O)c1ccc(-n2nc(C)cc2-c2ccccc2)cc1	Pf growth 96h 1.5µM, Pf growth 48h inconclusive
CC1(C)COC(c2cc([N+](=O)[O-])ccc2Cl)=N1	none (no result: Pf growth 48h)
NC1CCc2cc(O)c(O)cc2C1 (centres undefined)	Pf growth 48h inconclusive, Sm TGR block 45µM
O=C(NC1CCCCC1)C1CC(=O)N(CCc2ccc(F)cc2)C1 (centres undefined)	none
CCc1nnc(NC(=O)c2nc(SCc3cccc(C)c3)ncc2Cl)s1	none (no result: Pf growth 96h, Pf growth 48h, Giardia FBPA inh)
COc1cccc(CC2(CO)CCCN(Cc3ccccc3Cl)C2)c1 (centres undefined)	Pf growth 96h 10µM
COc1ccc(/C=C/CN2CCCC(CO)(Cc3cccc(Cl)c3)C2)cc1 (centres undefined)	Pf growth 48h 13µM
O=C(CCN1CCN(c2ccccc2)CC1)NNC(=O)c1ccccc1	none (no result: Pf growth 96h, Pf growth 48h, Sm TGR block, Giardia FBPA inh)
COC(=O)[C@]12CCCCC=C1N(Cc1cccc3ccccc13)C(=O)[C@H](CC(=O)NCCCN1CCCC1=O)C2	none (no result: Pf growth 96h, Pf growth 48h, Sm TGR block, Giardia FBPA inh)
O=C(C1CCCN(S(=O)(=O)c2ccc(Br)cc2)C1)N1CCN(Cc2ccccc2)CC1 (centres undefined)	Pf growth 48h 6.6µM (no result: Giardia FBPA inh)
O=C(c1cc2c(ccc3ccccc32)oc1=O)N1CCCC1	HCMV inh -90
CC(/C=N/n1c(-c2ccncc2)n[nH]c1=S)=C\c1ccco1	HCMV inh inconclusive, Sm TGR block 32µM
COc1cccc(CC2(CO)CCN(S(=O)(=O)N(C)C)CC2)c1	none
COc1ccc(C(=O)CN2C(=O)c3ccccc3S2(=O)=O)cc1Br	Pf growth 96h inconclusive (no result: Giardia FBPA inh)
O=C(Nc1cc(=O)c2ccccc2o1)N1CCCCC1	Pf growth 96h 5.2µM, Pf growth 48h 4.7µM
CC(/C=N/n1c(-c2ccccc2)n[nH]c1=S)=C\c1ccco1	Sm TGR block inconclusive
Cc1ccc(C)c(NC(=S)NC2CC3CCC(C2)N3Cc2ccco2)c1 (centres undefined)	Pf growth 96h 12µM, Pf growth 48h inconclusive
Cc1ccc(-n2nc3ccc(N)cc3n2)cc1Cl	Pf growth 96h 4.1µM
C(=C\c1ccco1)/C=N/n1cnnc1	Sm TGR block 28µM, Giardia FBPA inh inconclusive
CN1CCN(C(=O)C2=C[C@H](c3ccc(Br)cc3)C[C@H](OCCCCO)O2)CC1	Sm TGR block 22µM
Cc1ccccc1NC(=O)c1nc(S(C)(=O)=O)ncc1Cl	Pf growth 96h 13µM, HCMV inh -99, Sm TGR block inconclusive
O=C(C1CCCN(S(=O)(=O)c2ccc(Br)s2)C1)N1CCN(c2ccccc2)CC1 (centres undefined)	Pf growth 48h 8.3µM
S=c1[nH]nc(-c2cccc(Cl)c2)n1/N=C/c1ccc(-c2ccccc2Br)o1	Pf growth 96h inconclusive, HCMV inh inconclusive, Pf growth 48h 10µM
CC(C)NS(=O)(=O)c1ccc(NC(=O)C(C)OC(=O)C2CCC2)cc1 (centres undefined)	none (no result: Giardia FBPA inh)
Cc1ccc(-n2nc3ccc(N)cc3n2)c(C)c1	Pf growth 96h 1.7µM
COc1ccc(NC(=O)CSc2nc(-c3ccco3)nc3cc(=O)[nH]n23)cc1Cl	Sm TGR block inconclusive (no result: Giardia FBPA inh)
CN(C)NC(=S)NC1CC2CCC1C2 (centres undefined)	HCMV inh -61
Cc1ccnc(NC(=O)CCC(=O)N(CC(=O)NCc2ccc(F)cc2)Cc2ccccc2)c1	none (no result: HCMV inh)
CCn1c(=O)c(=O)n(CC)c2cc(N3CCCCC3)c(NC(=O)c3ccccc3OC)cc21	none (no result: Pf growth 96h, Pf growth 48h, Giardia FBPA inh)
Cc1cccc(NC(=O)C2CCCN(c3ncnc4c3nc3n4CCCCC3)C2)n1 (centres undefined)	Pf growth 96h inconclusive, Pf growth 48h inconclusive
O=C(C1=C[C@@H](C2CC2)C[C@@H](OCCCCO)O1)N1CCOCC1	Sm TGR block 56µM
O=C(O)c1cc2c(ccc3ccccc32)oc1=O	none (no result: Pf growth 48h)
CCC(=O)Nc1ccc(NC(=S)NC(=O)/C=C/c2ccccc2)cc1	HCMV inh inconclusive
COc1ccc(-c2oc(=O)c3cc(OC)c(OC)cc3c2-c2cc(F)cc(OC)c2)cc1	Pf growth 96h 2.9µM, Pf growth 48h inconclusive (no result: Giardia FBPA inh)
O=C(C1=C[C@H](c2ccc(Br)cc2)C[C@H](OCc2ccc(CO)cc2)O1)N1CCOCC1	none
CNC(=O)CNC(=O)Nc1ccc(Cl)c(Cl)c1	none (no result: HCMV inh, Sm TGR block)
CN(C)c1cccc(CNc2nccc3[nH]c(-c4cccc(F)c4)nc23)c1	none (no result: Pf growth 96h, Pf growth 48h, Sm TGR block, Giardia FBPA inh)
Cn1c(=O)oc2cc(S(=O)(=O)NCc3ccc(F)cc3)ccc21	Pf growth 96h inconclusive (no result: Giardia FBPA inh)
COc1ccc(CN(CCC(c2ccccc2)c2ccco2)C(=O)c2ccco2)cc1 (centres undefined)	Pf growth 96h 12µM, Sm TGR block 35µM
O=C(Nc1ccc2c(c1)nc1n2CCN(C2CCCCC2)C1)NC1CCCCC1	Sm TGR block 13µM, Giardia FBPA inh inconclusive (no result: HCMV inh)
Cc1ccc(Nc2cc(C)c(C#N)c3nc4ccccc4n23)c(C)c1	none (no result: Pf growth 96h, Pf growth 48h, Giardia FBPA inh)
S=c1[nH]nc(-c2ccccc2Cl)n1/N=C/C=C/c1ccco1	Sm TGR block 20µM
O=C(c1ccc(F)cc1Cl)N1CCN(CCc2ccccc2)CC1	Pf growth 96h 8.3µM
COc1ccc(N(C)C(=O)c2onc3c2CCCC3)cc1	HCMV inh inconclusive
CN1CCN(C(=O)C2=C[C@@H](c3ccccc3)C[C@@H](OCCCCO)O2)CC1	Sm TGR block 40µM
CC(C)Cc1ccc(-c2cc3nc(NCCOc4ccccc4)ccn3n2)cc1	none (no result: Pf growth 96h, Pf growth 48h, Sm TGR block, Giardia FBPA inh)
COc1ccccc1CCNC(=O)CNC(=O)Cc1cccc2ccccc12	none
S=c1[nH]nc(-c2ccncc2)n1/N=C/C=C/c1ccco1	Pf growth 96h inconclusive, HCMV inh inconclusive, Sm TGR block 22µM, Giardia FBPA inh inconclusive
CC(=O)NC(CC(=O)N1CCN(C(C)=O)CC1)c1ccccc1 (centres undefined)	none (no result: Giardia FBPA inh)

Compound activity (PubChem)
